Assay outcomes from PubChem.
USP17 inh: blocks human USP17 ubiquitin-rhodamine cleavage | A8MUK1 | purified USP17, Ub-rhodamine cleavage fluorescence, 3 h | inhibition, % at 50 µM | actives 6.5% (n = 47,000) | AID 1645855
USP30 inh: human USP30 deubiquitinase inhibition; AID 1645860; inhibition, % at 25 µM; actives 5.3% (n = 47,000); Q70CQ3; purified USP30, Ub-rhodamine cleavage fluorescence
Target sequence (Q70CQ3 whole entry, looked up): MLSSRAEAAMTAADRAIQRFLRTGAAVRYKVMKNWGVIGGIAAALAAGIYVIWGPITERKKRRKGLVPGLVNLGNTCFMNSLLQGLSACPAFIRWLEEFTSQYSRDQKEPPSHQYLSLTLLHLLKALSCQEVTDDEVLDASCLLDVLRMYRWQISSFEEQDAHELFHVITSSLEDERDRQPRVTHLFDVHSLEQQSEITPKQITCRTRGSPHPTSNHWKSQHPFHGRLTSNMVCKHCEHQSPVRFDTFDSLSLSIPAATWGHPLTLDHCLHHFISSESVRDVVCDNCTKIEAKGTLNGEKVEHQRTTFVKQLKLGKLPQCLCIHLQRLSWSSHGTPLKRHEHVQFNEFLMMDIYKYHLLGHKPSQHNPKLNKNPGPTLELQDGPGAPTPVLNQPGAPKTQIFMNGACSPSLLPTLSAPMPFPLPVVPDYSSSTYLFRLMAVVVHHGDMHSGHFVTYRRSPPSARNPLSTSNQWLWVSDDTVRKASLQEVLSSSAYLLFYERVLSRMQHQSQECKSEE
OTUD3 block: blocks human OTUD3 ubiquitin-rhodamine cleavage; Q5T2D3; purified OTUD3, Ub-rhodamine fluorescence, 2 h; inhibition, % at 25 µM; actives 0.7% (n = 47,000); AID 1645858
USP28 block: blocks human USP28 ubiquitin-rhodamine cleavage. Q96RU2. purified USP28, Ub-rhodamine cleavage fluorescence, 30 min. inhibition, % at 25 µM. actives 3% (n = 47,000). AID 1645857
The depositor's hits bear a star; / = no result given. An excerpt weighted towards active compounds, which were near 11% of everything screened. Cut-off read from the data, not from the text of the source: active = inhibition above about 30%; inactive = the rest.

SMILES	USP17 inh	USP30 inh	OTUD3 block	USP28 block
COc1ccccc1CNC(=O)CCc1nc2c(C)nn(-c3ccccc3)c2n(C)c1=O	-10.7	22.4	-1.1	4.0
CCc1cc2cc3c(cc2nc1SCC(=O)Nc1cccc(C(C)=O)c1)OCO3	62.6*	-0.6	-4.0	-0.4
NC(=O)c1ccc(Oc2ccc(Cl)cc2)nc1	32.0*	30.0	12.6	37.0*
O=c1[nH]c2ccc(S(=O)(=O)N3CCN(Cc4ccccc4)CC3)cc2[nH]1	-11.7	-16.7	4.4	16.6
CC1(C)Cc2nc3sc4c(=O)n(CC(=O)NCc5ccccc5)cnc4c3cc2CO1	53.5*	-6.3	-1.2	-0.8
OCCSc1nnc(N2CCCC2)n1-c1cccc(Cl)c1	4.3	17.7	5.7	11.3
CC1CCCCN1CCNc1ncnc2onc(-c3cc(F)cc(F)c3)c12 (stereo not drawn)	/	-27.2	-5.3	-12.6
O=c1c2cnc(N3CCCC3)nc2ccn1-c1ccc([N+](=O)[O-])cc1	7.6	9.7	-0.8	0.0
CC(C)N1CCc2c(sc(NC(=O)CSc3ccc(Cl)cc3)c2C(N)=O)C1	50.0*	18.0	-6.1	24.1
CCc1cc(N2CCN(C(=O)CCC3CCCC3)CC2)nc2nncn12	-1.7	-25.1	-4.3	-7.5
O=C(c1cc(-c2cccnc2)nc2ccccc12)N1CCN(Cc2ccc3c(c2)OCO3)CC1	-16.1	-14.5	-10.1	-15.0
O=C(NCc1cccc(F)c1)c1ccc2c(c1)NC(=O)C1CCCN21 (stereo not drawn)	47.6*	-58.7	-15.4	-11.8
O=C(NCc1ccc(F)cc1)c1cc(OCc2ccccc2)nc2ccccc12	15.7	31.3*	21.1	8.2
CCCn1c(=O)[nH]c2c(C(=O)N3CCN(C(C)C)CC3)snc2c1=O	-30.5	-78.6	-4.2	-14.1
O=C(NCc1ccc(CN2CCCC2)cc1)c1cc2ccccc2[nH]c1=O	65.3*	28.2	1.9	23.0
O=C(Cn1c(=O)n(Cc2ccccc2)c(=O)c2ncccc21)NCc1ccccc1Cl	85.7*	-28.3	-5.5	-0.5
O=C(NCc1ccncc1)C1CCCN(c2ncnc3nc[nH]c23)C1 (stereo not drawn)	1.2	6.5	0.6	-1.0
CC(=O)c1ccccc1NC(=O)COc1ccc(-c2ccc(C#N)cc2)cc1	78.3*	5.0	5.1	9.4
COc1ccc(-c2cc(C(=O)NC3CCCCCC3)[nH]n2)cc1S(=O)(=O)N(C)C	51.2*	3.2	-13.8	0.2
O=C(NCCc1c[nH]c2ccc(F)cc12)C(=O)Nc1cccc2ncccc12	44.9*	-7.0	-7.1	-8.6
CCCn1c(=O)c2sccc2n2c(CCC(=O)NC3CCC(C)CC3)nnc12 (stereo not drawn)	/	40.5*	22.8	11.7
N#Cc1c(N)nc2c(c1-c1ccccc1)CCc1ccccc1-2	-2.1	-3.4	-9.6	15.5
Cc1ccc(C(O)Cn2cc(C(=O)Nc3ccccc3)nn2)cc1 (stereo not drawn)	25.3	35.0*	8.5	17.9
NC(=O)c1cc2c([nH]c3cc(Cl)ccc32)s1	-13.2	-16.0	-5.9	5.8
CCCN1CCC2(C1)c1ccccc1S(=O)(=O)N2Cc1ccc(OC)cc1 (stereo not drawn)	-35.6	-7.0	0.0	-0.5
SMILES	USP17 inh	USP30 inh	OTUD3 block	USP28 block
CCOc1ccc(CCNC(=O)c2cnc(Nc3ccccc3OC)c3ccccc23)cc1OCC	9.8	17.0	15.8	9.0
COc1ccc2c(c1)CN(Cc1ccncc1)CC1(CCC(CN(C)C)CC1)O2 (stereo not drawn)	-3.9	4.8	1.3	-2.4
O=C(/C=C/c1cccc([N+](=O)[O-])c1)N1CCc2ccccc21	0.2	-7.6	0.0	8.3
O=C(NCc1ccccn1)c1cn2cc(Cl)ccc2n1	-4.0	0.7	-5.6	-2.3
O=C(c1cccnc1)N1CC[C@@H]2CN(Cc3cccc(Cl)c3)S(=O)(=O)[C@@H]2CC1	3.5	15.4	11.9	12.1
Cc1sc(-c2ccccn2)nc1OC(=O)c1cccc(Cl)c1Cl	76.8*	81.9*	11.1	23.4
CN(C)S(=O)(=O)c1cccc(NC(=O)c2ccc(N3CCCC3=O)cc2)c1	48.2*	32.0*	14.3	44.2*
Cc1ccc(-c2noc(CCC(=O)NC3CCCC3)n2)c(=O)n1C(C)C	-12.4	-30.6	-10.7	-7.3
Cn1c(=O)n(Cc2ccc(Cl)cc2)c(=O)c2cnc(-c3ccncc3)nc21	-9.1	-27.2	-3.4	-0.7
O=S(=O)(Nc1ccc2[nH]ncc2c1)c1ccc(Cl)cc1F	18.8	7.4	10.9	5.1
Brc1ccc(Nc2nc(-c3ccccn3)nc3ccccc23)cc1	52.0*	90.4*	51.2*	93.4*
O=C(CCCC1=NS(=O)(=O)c2ccccc2N1)Nc1ccc(Cl)c(Cl)c1	34.3*	17.0	12.2	13.2
O=C(C1CCOCC1)N1CC(c2ccnc(Nc3cc(C(F)(F)F)ccn3)n2)C1	10.6	10.5	13.4	6.7
Cc1cccc(N2CCN(C(=O)Cn3cc(-c4ccccc4)oc3=O)CC2)c1	-12.8	-23.8	-14.1	-13.6
O=C(/C=C/c1ccc2c(c1)OCO2)N1CCCc2ccccc21	18.2	45.6*	29.5	24.6
O=C(OCc1cnc(Cl)s1)c1ccc([N+](=O)[O-])cc1	-3.3	3.3	3.4	40.5*
Cc1cc(C#N)c2c(C)ccc(C(C)C)cc1-2	2.9	15.2	17.3	57.9*
COc1ccc(C2NCCc3c2[nH]c2ccccc32)cc1CN1CCOCC1 (stereo not drawn)	-33.0	-90.8	-25.6	-25.3
Cc1ccc2[nH]c3c(=O)n(CCC4=CCCCC4)cnc3c2c1	15.3	9.7	9.9	4.7
CN1CCN(Cc2cccnc2)C(=O)C12CCN(c1ncccn1)CC2	-77.0	-112.2	-21.8	-43.6
Cc1c(C(=O)N2CCCCC2)c(S(=O)(=O)N2CCN(C)CC2)c(C)n1C	3.3	-0.8	-3.6	-6.9
COc1ccc(-n2c(SCC(=O)c3ccc(F)cc3)nnc2-c2cccnc2)cc1	70.7*	22.2	6.6	7.5
CCC(=O)N1CCCC(c2ccnc(Nc3ccc(C)cc3)n2)C1 (stereo not drawn)	-5.4	-2.8	0.8	5.7
O=P(O)(O)OC[C@H]1O[C@@H](O)[C@H](O)[C@@H](O)[C@@H]1O	0.1	-2.6	4.4	-2.4
COc1ccc(Cl)cc1NC(=O)C1CC(=O)Nc2nc(N3CCCCC3)[nH]c(=O)c21 (stereo not drawn)	/	-151.9	-37.9	-84.4
SMILES	USP17 inh	USP30 inh	OTUD3 block	USP28 block
COc1ccccc1-c1nc(-c2cn(-c3cccc(Cl)c3)nn2)no1	-17.8	46.0*	16.9	19.6
COc1ccc(C2=NO[C@]3(C(=O)Nc4ccccc43)[C@H]2C(=O)c2ccco2)cc1	-13.5	-5.5	-2.7	-1.6
CCN(c1ccccc1)S(=O)(=O)c1cc(C(=O)Nc2nc3ccc(OC)cc3s2)c(Cl)cc1Cl	15.7	-35.3	3.2	4.1
CCc1ccc(NC(=O)CSc2ccc(N3CCC(C(=O)NC4CC4)CC3)nn2)cc1	62.0*	62.1*	38.0*	67.0*
Cc1ccc(-c2c(NC(=O)c3cccs3)n(C)c3ccccc3c2=O)cc1	22.3	27.3	8.8	13.6
Cc1ccc(S(=O)(=O)NCc2ccc(C(=O)NCCc3ccc(S(N)(=O)=O)cc3)cc2)cc1	87.5*	87.8*	76.8*	68.8*
